# HCMV inh: inhibitors of human cytomegalovirus; HFF cells, HCMV-luciferase reporter, 72 h; hits give low values; activity change, negative = inhibition, % at 57.5 µM; actives 4.5% (n = 410,000); AID 1259415; in the data active = activity change below about -60%; inconclusive = no clear call, values can overlap the other calls; inactive = above about -39%
#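 Steps: HFFs plated, 16 h 37C; compounds added; HCMV-luciferase added to MOI 1 PFU/cell; 72 h 37C; OneGlo reagent, 5 min room temperature; luminescence read, normalized to controls.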
# FMDV antiviral: foot and mouth disease virus antiviral activity | FMDV antiviral cell-based qHTS | Potency, µM (highest dose often 57.9 µM), without a hit: at the top dose activity change, negative = inhibition, usual class: inhibitors | actives 1.2% (n = 410,000) | AID 1159524; calls by dose curve; tested in HEK293T cells; note: read-out not given here; potency is the fitted concentration of half-maximal effect; nearly all actives have a fitted effect of over 45% in size
# MARV entry inh: blocks Marburg virus binding to or entry into cells; Marburg virus pseudotyped entry inhibition, cell reporter; Potency, µM (doses to about 37.8 µM), without a hit: at the top dose activity change, negative = inhibition, actives largely listed as inhibitors; actives 1.8% (n = 300,000); calls by dose curve; tested in HEK293 cells; note: potency is the fitted concentration of half-maximal effect
# LASV entry inh: inhibitors of Lassa virus binding or cell entry; Lassa virus pseudotype entry inhibition, cell reporter; actives 1.2% (n = 300,000); Potency, µM (highest dose often 37.9 µM), for inactives: top-dose activity change, negative = inhibition, actives largely listed as inhibitors; calls by dose curve; tested in HEK293 cells; note: potency is the fitted concentration of half-maximal effect; nearly all actives have a fitted effect of over 50% in size
# An asterisk follows results filed as active; ? = inconclusive; / = no result given; [ ] = dose if it differs, or a comment. The list is not random: actives were taken first. Their share in the collection is about 6.2%. % is set by controls: 0 for no effect and ±100 for the full control effect.
SMILES,HCMV inh,FMDV antiviral,MARV entry inh,LASV entry inh
Nc1nc(-c2ccccc2)cc(N2CCCCC2)n1,-63*,-4%,?,?
O=C1C(c2ccc(F)cc2)N(CCc2ccc(Cl)cc2)C(=O)CN1C1CCCCCC1 (stereo not given),-82*,-23%,/,26%[46.1 µM]
CCC(=O)N1CCc2cc(Br)cc(S(=O)(=O)CCC(=O)NCC3CCCO3)c21 (stereo not given),-109*,-17%,?,4%
COc1cc(=O)n2c(c1C(=O)N(C)Cc1nonc1C)CCN(Cc1ccc(C)cc1C)CC2,/,-13%,/,/
Fc1cccc(CN(C2=NCCN2)c2c(Cl)cccc2Cl)c1,-63*,-14%,/,/
CC(C)NC(=O)c1cnc(N2CCN(Cc3cccc(F)c3)C2=O)s1,-19,/,/,/
CN(C)c1ccc(CNC(=O)C2CCN(S(=O)(=O)c3ccc4[nH]c(=O)ccc4c3)CC2)cc1,23,-6%,/,0%[46.1 µM]
N#CC1=C2SCN(c3ccc(F)cc3)CN2C(=O)CC1c1cccc(F)c1 (stereo not given),-93*,-2%,/,/
CCCCN(C)CCCNC(=O)c1cc(Nc2ccc(OC)c(OC)c2)nc2ccccc12,68,?,/,/
Cc1ccc(C(=O)Nc2ccccc2SCC2CSc3nc4ccccc4c(=O)n32)cc1 (stereo not given),-85*,-13%,3.2µM*,7.1µM*
Cc1cccc(CS(=O)(=O)Cc2ccc(C(=O)NCc3ccccc3)o2)c1,-14,-21%,/,-22%[46.1 µM]
Cc1ccc(C(=O)O[C@H](C(=O)O)[C@@H](OC(=O)c2ccc(C)cc2)C(=O)O)cc1 (tested in a mixture with another compound),/,/,-1%,8%
CC(=O)Nc1ccc(/C(C)=N/NC(=O)C2CC2c2ccccc2)cc1 (stereo not given),-11,-11%,3%,0.018µM*
CCC(=N\NC(=O)COc1ccccc1OC)/C(CC)=N/NC(=O)COc1ccccc1OC,4,?,/,/
Cc1cccc(C)c1NC(=O)CN1CCN(C(=O)CNC(=O)c2ccc(-c3ccccc3)cc2)CC1,?,-24%,/,/
CCN(CCCc1ccccc1)CCCc1ccccc1,-18,-11%,5.8µM*,?
O=C(CSc1nc(-c2cccc(Cl)c2)nc2cc(=O)[nH]n12)Nc1ccccc1,0,-22%,/,1%[46.1 µM]
CCCOc1ccc(F)cc1-c1cc(C(=O)Nc2cc(OC)ccc2OC)[nH]n1,-80*,-12%,/,/
CC(=O)C1=C(C)N(Cc2ccccc2)C(=O)NC1c1cccc(C(F)(F)F)c1 (stereo not given),/,/,-7%[14.2 µM],/
COc1cccc2c1C(=O)c1c(O)c3c(c(O)c1C2=O)C[C@@](O)(C(=O)CO)C[C@@H]3OC1CC(N)C(O)C(C)O1 (stereo not given in full),-99*,-13%,0.5µM*,?
Cc1ccc(/C=C/c2nnc(-c3cccs3)o2)cc1,16,/,12µM*,10µM*
Cn1nc(C(=O)NC2CCCCC2)c2c1-c1ccccc1S(=O)(=O)C2,-85*,3%,/,/
NS(=O)(=O)c1ccc(N/N=C/c2ccc(O)c(O)c2O)c([N+](=O)[O-])c1,-26,8%,?,-21%
CC(C)C[C@H]1COc2cc(Br)ccc2S(=O)(=O)N1Cc1cccc(Cl)c1,34,/,/,/
O=C(CSc1nccn1Cc1ccccc1)NCc1ccccc1Cl,19,-9%,/,22%[46.1 µM]
SMILES,HCMV inh,FMDV antiviral,MARV entry inh,LASV entry inh
CCN(CC)S(=O)(=O)c1cccc(C(=O)Nc2cc(C)cc(C)c2)c1,9,28%,17%,12%
COc1ccccc1-c1nnc(C2CCN(C(=O)c3cccc(Cl)c3)CC2)o1,-92*,-12%,-23%[46.1 µM],-19%[46.1 µM]
Cc1ccc(C2C3=C(NCCN=C3c3ccccc3)C(=O)N2c2ccccc2)cc1 (stereo not given),-24,/,10µM*,?
Cc1cccc(-c2cnc(C)nc2C2CCCN(C(=O)c3cccc(Cn4cccn4)c3)C2)c1 (stereo not given),/,-19%,/,/
COCCNC(=O)/C(C#N)=C/c1ccc(O)cc1,0,46%,2%,/
c1ccc(CCSc2ncnc3nc[nH]c23)cc1,?,24%,?,-26%
Nn1cnc2c(c1=O)C1(CCCCC1)Cc1ccccc1-2,-6,?,?,2%
CCC(=O)NCc1csc(-c2cccs2)n1,-70*,45%,?,?
O=C(Cn1c(=O)n2nc(-c3ccccc3)nc2c2ccccc21)Nc1ccccc1C(F)(F)F,24,4%,?,7%[46.1 µM]
Cn1c(=O)c2c(nc(N3CCOCC3)n2Cc2ccccc2F)n(C)c1=O,-104*,-9%,-3%[46.1 µM],-1%[46.1 µM]
COc1ccc2c(c1)C(CC(C)=O)N(c1ccc(-c3cccs3)cc1)C(c1ccsc1)=C2 (stereo not given),-90*,-10%,/,/
Cc1ccc(Sc2ccc(N3CCCC(C(=O)Nc4ccc(Br)cc4)C3)nn2)cc1 (stereo not given),-24,3%,-20%[46.1 µM],1.1µM*
CN1CCCC(CC2c3ccccc3Sc3ccccc32)C1 (stereo not given),-27,40µM*,/,/
CN(C)CCCN(C(=O)c1cc2ccccc2oc1=O)c1nc2ccc(F)cc2s1,-12,1%,-7%,7%
COc1ccccc1CN1CCN(Cc2ccc(Cl)cc2)CC1,?,-26%,11µM*,1%[46.1 µM]
COc1cccc2c1NC1(C)c3ccccc3-n3nncc3CN1C2=O (stereo not given),-8,/,/,/
O=C(Cc1ccc(Cl)cc1)Nc1ccc2oc(-c3ccc(F)cc3)nc2c1,-9,14%,/,3%[46.1 µM]
CCOc1ccc(C(=O)NCCn2cc(SCC(=O)Nc3ccc4c(c3)OCCO4)c3ccccc32)cc1,-9,-16%,-28%[46.1 µM],?
COc1ccc(Cl)cc1/C=C1/C(=O)ON=C1C,55,32µM*,-7%[46.1 µM],?
Cc1ccc(C(=O)N2CCOc3ccc(CN4CCN(Cc5ccccn5)CC4)cc3C2)cc1,/,7%,/,/
COc1ccc(S(=O)(=O)N2CCSC2c2ccc(OC)c(OC)c2)cc1 (stereo not given),-62*,?,2%,-28%
Clc1ccc2c(NCCNC3CCCCC3)ccnc2c1,-84*,-20%,1.6µM*,?
Cc1cccc(OCCn2c(SCC(=O)O)nc3ccccc32)c1,-14,-12%,/,1%[46.1 µM]
Cc1cc(=O)n(CC(=O)N2CCN(c3ccccc3F)CC2)c2c1c(C)nn2C,-60*,?,/,-24%[46.1 µM]
Cc1onc(-c2ccc(Cl)cc2)c1-c1ccnc(SCC(=O)Nc2cc(Cl)cc(Cl)c2)n1,-15,-16%,7.9µM*,?
SMILES,HCMV inh,FMDV antiviral,MARV entry inh,LASV entry inh
CCCCC(=O)Nc1cc(C)c(NC(=O)c2cccs2)cn1,-10,1%,3%,2%
CN(C)c1ccc(C=Nc2ccccc2C(N)=O)cc1,44,-37%,15µM*,?
CCOC(=O)CCC(NC(=O)CC(=O)NC(CCC(=O)OCC)C(=O)OCC)C(=O)OCC (stereo not given),-96*,5%,/,/
COc1cc(CNc2nc(C)c(-c3ccn(CC4CCCN(C)C4)n3)s2)ccc1F (stereo not given),/,0%,/,/
CCOC(=O)c1c(C)oc2c1c(C(c1cccnc1)N1CCCCC1)c(O)c1ccccc12 (stereo not given),186,-6%,0%,12%
CC(=O)NCC1(c2ccccc2)CCN(CC2COc3ccccc3O2)CC1 (stereo not given),-2,-13%,/,/
O=S1(=O)N[C@H](Cc2ccccc2)COc2cc(N3CCOCC3)ccc21,11,/,/,/
O=C(c1ccccc1)C(CCC(CN1CCOCC1)C(=O)c1ccccc1)CN1CCOCC1 (stereo not given),-105*,25µM*,?,14µM*

# Screening results (PubChem BioAssay)
